Measurements from PubChem BioAssay AID1159580 (chemical genetic matrix, 2015).
In all, about 5,500 compounds went through this assay and about 2,000 (36%) were called active. Roughly 18% stayed inconclusive and do not appear here. Cut-off read from the data, not from the text of the source: active = normalized growth mostly below about 0.91 (no sharp cut-off); inconclusive = no clear call, values can overlap the other calls; inactive = mostly above about 0.92. This is one part of the list.

Test: chemical genetic growth profiling, strain panel (AID 1159580);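 note: tested at 20 µM; growth read once vehicle control cultures reached saturation at 30 °C; 1 = growth at the plate median or of vehicle wells; lower values mean less growth of the strain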
Conditions: growth OD

Measured: normalized growth

NCC(=O)c1ccccc1
inactive: S. cerevisiae deletion strains, locus YJR075W, strain HOC1, hits give low values 1.05 | S. cerevisiae deletion strains, locus YKL009W, strain mrt4, hits give low values 0.981 | S. cerevisiae deletion strains, locus YKL068W, hits give low values 1 | S. cerevisiae deletion strains, locus YKL085W, strain MDH1 (second series), hits give low values 0.988 | S. cerevisiae deletion strains, locus YKL085W, strain MDH1, hits give low values 0.988 | S. cerevisiae deletion strains, locus YKL160W, strain elf1, hits give low values 1 | S. cerevisiae deletion strains, locus YKL190W, strain CNB1, hits give low values 1.02 | S. cerevisiae deletion strains, locus YKR001C, strain vps1, hits give low values 0.988 | S. cerevisiae deletion strains, locus YKR026C, strain gcn3, hits give low values 1 | S. cerevisiae deletion strains, locus YKR091W, strain srl3, hits give low values 0.997 | S. cerevisiae deletion strains, locus YLL001W, strain dnm1, hits give low values 1 | S. cerevisiae deletion strains, locus YLL026W, hits give low values 1 | S. cerevisiae deletion strains, locus YLL041C, strain sdh2, hits give low values 1 | S. cerevisiae deletion strains, locus YLR027C, strain aat2, hits give low values 0.997 | S. cerevisiae deletion strains, locus YLR039C, strain RIC1, hits give low values 1.03 | S. cerevisiae deletion strains, locus YLR058C, strain SHM2, hits give low values 1.02 | S. cerevisiae deletion strains, locus YLR102C, strain apc9, hits give low values 0.988 | S. cerevisiae deletion strains, locus YLR113W, strain HOG1, hits give low values 1.07 | S. cerevisiae deletion strains, locus YLR221C, strain rsa3, hits give low values 1.02 | S. cerevisiae deletion strains, locus YLR258W, strain gsy2, hits give low values 0.977 | S. cerevisiae deletion strains, locus YLR262C, strain YPT6 (second series), hits give low values 1.03 | S. cerevisiae deletion strains, locus YLR262C, strain YPT6, hits give low values 1.02 | S. cerevisiae deletion strains, locus YLR268W, strain sec22, hits give low values 0.986 | S. cerevisiae deletion strains, locus YLR320W, strain mms22, hits give low values 0.991 | S. cerevisiae deletion strains, locus YLR330W, strain CHS5, hits give low values 1.02 | S. cerevisiae deletion strains, locus YLR342W, strain FKS1 (second series), hits give low values 0.988 | S. cerevisiae deletion strains, locus YLR342W, strain FKS1, hits give low values 0.992 | S. cerevisiae deletion strains, locus YLR357W, strain rsc2, hits give low values 0.966 | S. cerevisiae deletion strains, locus YLR370C, strain arc18, hits give low values 1.01 | S. cerevisiae deletion strains, locus YLR371W, strain rom2, hits give low values 0.993 | S. cerevisiae deletion strains, locus YLR384C, strain iki3, hits give low values 1.01 | S. cerevisiae deletion strains, locus YLR418C, strain cdc73, hits give low values 1 | S. cerevisiae deletion strains, locus YML016C, strain PPZ1, hits give low values 1.02 | S. cerevisiae deletion strains, locus YML032C, strain rad52, hits give low values 0.986 | S. cerevisiae deletion strains, locus YML120C, strain ndi1, hits give low values 0.989 | S. cerevisiae deletion strains, locus YML124C, strain tub3, hits give low values 0.993 | S. cerevisiae deletion strains, locus YMR058W, strain fet3, hits give low values 1.01 | S. cerevisiae deletion strains, locus YMR078C, strain ctf18, hits give low values 1 | S. cerevisiae deletion strains, locus YMR125W, strain sto1, hits give low values 1.01 | S. cerevisiae deletion strains, locus YMR129W, hits give low values 1 | S. cerevisiae deletion strains, locus YMR205C, strain PFK2, hits give low values 1.01 | S. cerevisiae deletion strains, locus YMR223W, strain ubp8, hits give low values 0.987 | S. cerevisiae deletion strains, locus YMR231W, strain pep5, hits give low values 0.992 | S. cerevisiae deletion strains, locus YMR263W, strain SAP30, hits give low values 1.04 | S. cerevisiae deletion strains, locus YMR307W, strain GAS1, hits give low values 1.02 | S. cerevisiae deletion strains, locus YNL067W, strain RPL9B, hits give low values 1.04 | S. cerevisiae deletion strains, locus YNL071W, strain lat1, hits give low values 0.998 | S. cerevisiae deletion strains, locus YNL128W, strain TEP1, hits give low values 1.05 | S. cerevisiae deletion strains, locus YNL153C, strain GIM3, hits give low values 1.02 | S. cerevisiae deletion strains, locus YNL183C, strain NPR1, hits give low values 0.995 | S. cerevisiae deletion strains, locus YNL209W, strain ssb2, hits give low values 1 | S. cerevisiae deletion strains, locus YNL233W, strain BNI4, hits give low values 1.02 | S. cerevisiae deletion strains, locus YNL248C, strain rpa49, hits give low values 0.99 | S. cerevisiae deletion strains, locus YNL250W, strain rad50, hits give low values 0.985 | S. cerevisiae deletion strains, locus YNL271C, strain bni1, hits give low values 0.986 | S. cerevisiae deletion strains, locus YNL298W, strain CLA4, hits give low values 0.994 | S. cerevisiae deletion strains, locus YNL307C, strain MCK1, hits give low values 0.987 | S. cerevisiae deletion strains, locus YNL322C, strain KRE1 (second series), hits give low values 0.989 | S. cerevisiae deletion strains, locus YNL322C, strain KRE1, hits give low values 1.03 | S. cerevisiae deletion strains, locus YNR049C, strain mso1, hits give low values 1.02 | S. cerevisiae deletion strains, locus YNR052C, strain pop2, hits give low values 0.995 | S. cerevisiae deletion strains, locus YOL006C, strain TOP1, hits give low values 1.09 | S. cerevisiae deletion strains, locus YOL012C, strain htz1 1.45 | S. cerevisiae deletion strains, locus YOL147C, strain pex11, hits give low values 0.993 | S. cerevisiae deletion strains, locus YOR001W, strain rrp6, hits give low values 1.01 | S. cerevisiae deletion strains, locus YOR061W, strain CKA2, hits give low values 1.01 | S. cerevisiae deletion strains, locus YOR069W, strain VPS5, hits give low values 1.01 | S. cerevisiae deletion strains, locus YOR070C, strain gyp1, hits give low values 1 | S. cerevisiae deletion strains, locus YOR080W, strain dia2, hits give low values 0.995 | S. cerevisiae deletion strains, locus YOR083W, strain WHI5, hits give low values 0.994 | S. cerevisiae deletion strains, locus YOR106W, strain vam3, hits give low values 1.02 | S. cerevisiae deletion strains, locus YOR136W, strain idh2, hits give low values 0.991 | S. cerevisiae deletion strains, locus YOR144C, strain elg1, hits give low values 0.999 | S. cerevisiae deletion strains, locus YOR184W, strain ser1, hits give low values 0.983 | S. cerevisiae deletion strains, locus YOR231W, strain MKK1, hits give low values 1.08 | S. cerevisiae deletion strains, locus YOR265W, strain rbl2, hits give low values 1.01 | S. cerevisiae deletion strains, locus YOR270C, strain vph1, hits give low values 1.06 | S. cerevisiae deletion strains, locus YOR290C, strain snf2, hits give low values 0.998 | S. cerevisiae deletion strains, locus YOR316C, strain cot1, hits give low values 0.992 | S. cerevisiae deletion strains, locus YPL051W, strain arl3, hits give low values 1.01 | S. cerevisiae deletion strains, locus YPL055C, strain LGE1, hits give low values 1.06 | S. cerevisiae deletion strains, locus YPL078C, strain atp4, hits give low values 1.02 | S. cerevisiae deletion strains, locus YPL106C, strain sse1, hits give low values 0.973 | S. cerevisiae deletion strains, locus YPL240C, strain hsp82, hits give low values 0.996 | S. cerevisiae deletion strains, locus YPL241C, strain CIN2, hits give low values 1.02 | S. cerevisiae deletion strains, locus YPL256C, strain CLN2, hits give low values 1.05 | S. cerevisiae deletion strains, locus YPR119W, strain clb2, hits give low values 0.996 | S. cerevisiae deletion strains, locus YPR141C, strain kar3, hits give low values 0.993 | S. cerevisiae deletion strains, locus YPR163C, strain tif3, hits give low values 0.99 | S. cerevisiae deletion strains, locus YPR167C, strain met16, hits give low values 0.991 | S. cerevisiae deletion strains, strain wtn01, hits give low values 0.987 | S. cerevisiae strains, strain wild type, hits give low values 1.01
